IL-1B inflam inh = inflammasome signaling inhibition, IL-1 beta readout; activity change, % at 57.5 µM; THP-1 LPS/ATP IL-1B secretion, AlphaLISA, 16 h; active compounds read low; actives 4.7% (n = 360,000); in the data active = activity change below about -50%; inconclusive = mostly about -30% to -49%
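THP-1 cells pretreated 1 hr with compounds (up to 57.5 uM final), then stimulated with LPS (250 ng/mL final) plus ATP (1.25 mM final); secreted IL-1B measured by AlphaLISA after 16 hr, decreased signal indicating inhibition.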
TDP1 cell CPT = DT40-hTDP1 cell growth loss with CPT; Potency, µM (doses to about 46.2 µM), hits mostly inhibitors; chicken DT40 Tdp1-/-;hTDP1 cells + 20 nM CPT, ATP luminescence, 48 h; actives 12% (n = 420,000); AID 686979; note: nearly all actives have a fitted effect of over 55% in size
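Chicken DT40 Tdp1-/- cells complemented with human TDP1, 400 cells/well, exposed to compounds plus 20 nM camptothecin for at least 48 h at 37 C; viability read as ATP content by CellTiter-Glo luminescence.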
CtBP-E1A inh = inhibitors of CtBP/E1A interaction; AlphaScreen GST-E1A/His-CtBP binding, 1536-well; active compounds read low; activity change, % (test concentration not listed); actives 0.49% (n = 340,000); in the data active = activity change below about -65%; inconclusive = mostly about -30% to -63%
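Protein mix (5X: 125 nM each GST-E1A, His-CtBP) was incubated with pinned compound 2 h at 37 deg C in dark, in 50 mM Tris pH 8.0 buffer with 300 mM NaCl. Glutathione donor and nickel acceptor beads followed; AlphaScreen signal read after 1 h.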
TDP1 block = inhibitors of human tyrosyl-DNA phosphodiesterase TDP1; Q9NUW8; recombinant TDP1, AlphaScreen DNA substrate cleavage; Potency, µM (series often up to 130 µM), most hits filed as inhibitors; actives 0.28% (n = 350,000); note: nearly all actives have a fitted effect of over 40% in size
Target sequence (Q9NUW8 whole entry, looked up): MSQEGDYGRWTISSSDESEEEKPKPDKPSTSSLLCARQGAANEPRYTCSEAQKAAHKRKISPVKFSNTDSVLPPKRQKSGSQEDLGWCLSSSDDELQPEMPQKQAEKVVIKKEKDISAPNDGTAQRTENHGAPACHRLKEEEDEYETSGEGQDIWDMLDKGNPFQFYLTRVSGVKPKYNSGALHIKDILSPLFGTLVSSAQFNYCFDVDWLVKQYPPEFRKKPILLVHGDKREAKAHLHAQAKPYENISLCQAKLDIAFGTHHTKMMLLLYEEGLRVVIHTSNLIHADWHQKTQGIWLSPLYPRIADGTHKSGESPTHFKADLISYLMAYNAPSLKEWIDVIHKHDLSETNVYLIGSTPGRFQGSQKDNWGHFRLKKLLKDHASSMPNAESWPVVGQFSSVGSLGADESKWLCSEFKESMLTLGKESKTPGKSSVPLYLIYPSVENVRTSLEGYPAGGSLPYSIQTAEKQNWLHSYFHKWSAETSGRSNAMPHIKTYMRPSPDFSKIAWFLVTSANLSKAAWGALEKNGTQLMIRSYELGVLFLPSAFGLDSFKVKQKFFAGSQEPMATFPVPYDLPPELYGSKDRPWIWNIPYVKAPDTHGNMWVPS
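Tdp1 1 nM final; 15 min RT w/ cpd; substrate 15 nM, 5 min; beads 10 ug/ml, 10 min; AlphaScreen read. Neg ctrl: no enzyme.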
DT40 TDP1 no CPT = qHTS for Inhibitors of human tyrosyl-DNA phosphodiesterase 1 (TDP1): qHTS in cells in absence of CPT; actives 15% (n = 420,000); DT40 Tdp1-/- hTDP1 cells, no CPT, ATP luminescence, 48 h; Potency, µM (series often up to 46.2 µM), hits mostly inhibitors; note: nearly all actives have a fitted effect of over 55% in size
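Growth of hTDP1-complemented DT40 Tdp1-knockout cells is measured by ATP luminescence after at least 48 hr compound exposure at 37 °C, with DMSO substituting for the 20 nM CPT used in the parallel screen.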
Six1-Eya2 inh = blocks human Six1 binding to Eya2. AlphaScreen GST-Six1/His-Eya2 binding, biochemical; active compounds read low. Q15475+O00167. AID 651725. actives 0.56% (n = 360,000). activity change, % (no concentration beside the values); in the data active = activity change below about -65%; inconclusive = mostly about -30% to -63%
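Compounds are tested against tagged Six1 and Eya2 proteins bridged by glutathione donor and nickel acceptor beads; after a one-hour incubation at 37 °C without light, AlphaScreen emission is recorded.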
Numbers stand for hits; n = inactive; u = inconclusive; x = no result shown. Only some compounds are listed: those with a hit (about 18% of all), similar ones and a draw of the others. Unless noted, calls come from the whole dose curve; as a rule, active = well fitted curve in the direction sought with a large enough effect; inconclusive = small, poorly fitted or top-dose-only effect, or another doubt; inactive = no such curve, though single readings can be large; an effect the other way counts as inactive or inconclusive.

SMILES	IL-1B inflam inh	TDP1 cell CPT	CtBP-E1A inh	TDP1 block	DT40 TDP1 no CPT	Six1-Eya2 inh
Cc1ccccc1C[n+]1cccc2ccccc21	n	u	n	n	15µM	n
CCOC(=O)Cn1c(C)cc(=O)c2ccccc21	u	n	n	n	n	n
Cc1ccc(NC(=O)[C@H](NC(=O)[C@@H]2Cc3ccccc3CN2)c2ccccc2)cc1	n	n	n	n	n	n
Cc1cc(NC(=O)c2ccccc2)n(-c2ccccc2)n1	n	u	x	n	n	n
NS(=O)(=O)OCCCCCc1ccccc1	n	n	n	x	n	n
Cc1cc2nc(-c3ccc(OCc4ccccc4F)cc3)cc(C(F)(F)F)n2n1	x	u	x	n	u	x
O=C(CCl)Nc1ccc(N=Nc2ccccc2)cc1	-98	2.9µM	x	n	u	n
O=C1CCSc2ccc(Cl)cc2N1Cc1cccc(Cl)c1	n	u	n	n	21µM	n
COc1cc(S(=O)(=O)N2CCCCC2)ccc1NC(=O)c1ccncc1	n	n	n	x	n	n
O=C(CCC(=O)N/N=C/c1ccc(Br)s1)NCc1ccccc1	n	u	n	n	u	n
O=C(N/N=C1\CCCc2ccccc21)c1ccccc1Cl	n	2.06µM	n	n	n	n
CCCOP(=O)(c1ccc(N(C)C)cc1)C(O)c1ccccc1OC (stereo unspecified)	n	n	n	n	u	n
Cc1cc(OCc2cc(C(=O)N(C)Cc3ccccn3)no2)cc(C)c1Cl	n	u	n	n	u	n
Cc1ccc(S(=O)(=O)N2CCN3CCCC3C2)cc1 (stereo unspecified)	n	n	x	n	n	n
CC(C)NC(=O)C(=O)Nc1ccc2c(c1)N(S(=O)(=O)c1cccs1)CCC2	n	u	n	n	u	n
COc1ccc(C(=O)Nc2ccccc2C(=O)N/N=C/c2ccncc2)cc1OC	n	16µM	n	n	16µM	n
COC(=O)c1ccc(Nc2nc(-c3ccncc3)nc3ccccc23)cc1	n	n	u	x	n	n
COCCNc1nc(-c2ccccc2C)nc2ccccc12	x	u	x	n	18µM	x
O=C1C=CC(=O)N1c1ccc(O)cc1	n	2.6µM	n	n	2.3µM	n
c1ccc(CCn2nnc3ccccc32)cc1	n	u	n	n	u	n
CCOC(=O)C1CCN(Cc2nc3ccc([N+](=O)[O-])cc3c(=O)n2-c2ccc(OC)cc2OC)CC1	n	u	n	n	u	n
S=c1nc(C2COc3ccccc3O2)[nH][nH]1 (stereo unspecified)	n	n	n	n	n	n
COCCCn1c(SCC(=O)Nc2ccc(C(C)=O)cc2)nc2ccccc2c1=O	n	u	n	n	20.6µM	n
O=C(/C=C/c1ccccc1)c1ccc2c3c(cccc13)CC2	-98.9	u	n	n	u	n
Cc1cc(C(=O)N/N=C/c2ccc([N+](=O)[O-])cc2)c(C)o1	n	n	n	n	u	n
SMILES	IL-1B inflam inh	TDP1 cell CPT	CtBP-E1A inh	TDP1 block	DT40 TDP1 no CPT	Six1-Eya2 inh
O=C1c2ccccc2C(=O)N1CC1CCCO1 (stereo unspecified)	n	n	n	n	n	n
COc1ccccc1Nc1cc(N2CCOCC2)c2nonc2c1[N+](=O)[O-]	n	n	n	n	u	n
NC(=O)CN1C(=O)C(=O)N(Cc2cccc(Cl)c2)C1=O	n	n	n	x	n	n
Cc1cc(C)cc(NS(=O)(=O)c2ccc3[nH]cc(C(=O)NCc4ccco4)c(=O)c3c2)c1	-56	12µM	n	n	15µM	u
C/C(=C\C(=O)c1ccc(Br)cc1)Nc1cccc(Cl)c1	n	n	n	x	n	n
Cc1ccc2c(c1)N(C)/C(=C/c1cccc[n+]1CCO)S2	u	1.64µM	n	x	1.16µM	n
Cc1ccccc1OCC(=O)Nc1ccccc1C(=O)OCc1cc(=O)n2ccsc2n1	x	n	x	n	n	x
CC1=C(C(=O)Nc2ccc(Br)cc2)C(c2ccco2)NC(=O)N1 (stereo unspecified)	n	23.1µM	n	n	u	n
CC(C)Cn1c(N)c(C(=O)COC(=O)c2cnc(Cl)c(Cl)c2)c(=O)n(C)c1=O	n	18.4µM	n	n	u	n
CC1(C(=O)NS(=O)(=O)c2ccc(Br)cc2)CCN1C(=O)CCc1ccccc1 (stereo unspecified)	n	n	n	x	n	n
CCC(C)NCC(=O)Nc1cc(S(=O)(=O)N(CC)c2ccccc2)ccc1Cl (stereo unspecified)	-52.9	20.6µM	n	n	23.1µM	n
C=CCNC(=O)c1ccc2nc(-c3ccccc3)c(-c3ccccc3)nc2c1	n	u	n	n	u	n
Cc1cc(C)cc(NS(=O)(=O)c2ccc(-c3cnc(C4CC4)o3)cc2)c1	n	0.82µM	x	n	0.82µM	n
Cc1cccc(NC2=NC(C)(C)N=C(N)N2)c1	n	0.46µM	n	n	0.16µM	n
NC(=O)c1cccc(-c2ccnc3c2CC(C(=O)Nc2cccc(C(F)(F)F)c2)O3)c1 (stereo unspecified)	n	18µM	n	x	18µM	n
COc1cc(/C=C2\SC(N3CCC(C)CC3)=NC2=O)ccc1O	-56	n	n	x	u	n
O=C(Nc1ccc(S(=O)(=O)NC2=NCCCCC2)cc1)c1cccs1	n	n	x	n	u	n
O=S(=O)(NCCc1cn2ccccc2n1)c1ccc(F)c(C(F)(F)F)c1	n	n	n	n	u	n
COc1ccc(CC(N)c2csc(NC(=O)c3ccc(F)cc3)n2)cc1 (stereo unspecified)	-54	u	n	x	23µM	n
CC(Cc1cccs1)NC(=O)c1cccs1 (stereo unspecified)	n	n	n	n	n	n
O=[N+]([O-])c1ccc(N2N=C(c3ccco3)CC2c2ccccc2)cc1 (stereo unspecified)	-55	u	n	n	u	n
Clc1cccc(Cl)c1CO/N=C/c1c(-c2ccccc2)nc2n1CCS2	n	18.4µM	n	n	20.6µM	n
CC1CCC2C(=O)N(c3cc(Cl)ccc3OC(=O)c3ccco3)C(=O)C2C1 (stereo unspecified)	n	n	n	n	n	n
Cc1ccc(C(C)C)c(OCC(=O)NNC(=O)Nc2ccccc2)c1	-76.2	n	n	x	u	n
Cc1cc(C=O)c(C)n1-c1sc2c(c1C(=O)O)CCCC2	n	n	n	n	n	n
O=[N+]([O-])c1ccc2c(c1)nc1n2CCN(CC2CCCO2)C1 (stereo unspecified)	n	u	n	n	u	n
CC(=O)Nc1ccc(S(=O)(=O)Nc2cccc(-c3nc4cc(C)ccc4o3)c2)cc1	n	21µM	x	x	21µM	n
